Results from PubChem BioAssay (NCI).
This is part of a sample that, as a whole, favours compounds with a hit. Of some 79,000 tested, about 15% had one in any assay. Rule as the data show it: active = growth inhibition above about 70%; inactive = the rest.

Experiments:
[1] = NCI Yeast Anticancer Drug Screen. Data for the rad50 strain (AID 155);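 also: 0% = growth of vehicle-only cultures of the same strain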; details: S. cerevisiae rad50 strain growth inhibition; at 50.0 µM; active compounds read high
Outline: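 Compounds were tested on a yeast strain with an engineered DNA damage repair alteration; the reported value is growth inhibition normalised to vehicle treatment.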

[2] = NCI Yeast Anticancer Drug Screen. Data for the mec2-1 strain (AID 157); details: S. cerevisiae mec2-1 strain, at 50.0 µM, active compounds read high
Outline: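 Vehicle-treated cultures served as reference for growth inhibition of compound-exposed mec2-1 yeast.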

[3] = NCI Yeast Anticancer Drug Screen. Data for the sgs1 mgt1 strain (AID 161);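 also: 0% = growth of cultures given vehicle only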; details: S. cerevisiae sgs1 mgt1 strain, at 50.0 µM, active compounds read high
Outline: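 Mutant yeast exposed to compound; growth scored against vehicle-only wells.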

[4] = NCI Yeast Anticancer Drug Screen. Data for the cln2 rad14 strain (AID 165);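 also: 0% = growth equal to vehicle treated cultures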; details: S. cerevisiae cln2 rad14 strain, at 50.0 µM, active compounds read high
Outline: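 Each compound was tested on cln2 rad14 yeast. Inhibition of growth was calculated against vehicle-exposed controls.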

[5] = NCI Yeast Anticancer Drug Screen. Data for the bub3 strain (AID 167); details: S. cerevisiae bub3 mutant strain, at 50.0 µM, active compounds read high
Outline: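 Growth of a checkpoint-deficient yeast mutant is measured after compound exposure. Values represent inhibition relative to vehicle.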

[6] = NCI Yeast Anticancer Drug Screen. Data for the mlh1 rad18 strain (AID 175); details: S. cerevisiae mlh1 rad18 strain growth inhibition; at 50.0 µM; active compounds read high
Outline: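 Vehicle-treated cultures served as the reference for growth inhibition in a yeast strain carrying DNA damage repair alterations exposed to each compound.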

Measured: growth inhibition

CC(C)CC(=O)OC1CCCCC1C1CCCCC1 (stereo not given)
inactive: [1] -2.1% | [2] -6.35% | [3] 12.3% | [4] 7.25% | [5] 13.4% | [6] -4%

O=C/C=C/c1ccc2c(c1)OC(CO)C(c1ccc(O)c(O)c1)O2 (stereo not given)
inactive: [1] 9.15% | [2] 2.2% | [3] 6.7% | [4] 8.15% | [5] 9.7% | [6] 3.2%

Cc1cc(=O)[nH]c(N/N=C2/CCCCC2C)n1 (stereo not given)
inactive: [1] -29.4% | [2] -25% | [3] -7.05% | [4] -0.6% | [5] -24.3% | [6] -21.8%

CC1OC(n2cc(F)c(=O)[nH]c2=O)CCC1O (stereo not given)
inactive: [1] 7% | [2] 10.2% | [3] 33.2% | [4] -10.1% | [5] -29.2% | [6] -60.5%

COc1ccc(/C=C/C(=N\NC(=O)c2ccccc2)c2sc(Nc3ccc([N+](=O)[O-])cc3)nc2C)cc1OC
inactive: [1] -13.3% | [2] 2.5% | [3] 11.1% | [4] 22.8% | [5] 30.8% | [6] -9.85%

CCOC(=O)C1C(c2ccc(Cl)cc2Cl)NC(c2ccc(C)cc2)C(C(=O)OC)S1(=O)=O (stereo not given)
inactive: [1] 13% | [2] -9.8% | [3] -8.85% | [4] 27.3% | [5] -5.1% | [6] 27.1%

COc1cc(O)c2c(c1)Cc1cc(C)cc(O)c1C2=O
inactive: [1] 10.2% | [2] -1% | [3] 6.2% | [4] 22.5% | [5] 16.6% | [6] 1.65%

CCOC(=O)c1ccc(NN=NC(C)(C)C)cc1
inactive: [1] 10.8% | [2] -8.5% | [3] -15.2% | [4] -29.2% | [5] -7.3% | [6] -11.1%

CCOC(=O)C1=CC(C)(C(=O)OCC)Nc2c(nc(SC)n(C)c2=O)N1 (stereo not given)
inactive: [1] -19.4% | [2] -21.2% | [3] -16.3% | [4] 16.8% | [5] -1.55% | [6] 14.2%

Fc1ccc(-c2ncc(-c3ccccc3)o2)cc1
inactive: [1] 0.95% | [2] -22.9% | [3] 5.45% | [4] 0.05% | [5] -14.8% | [6] -12.9%

CC(=O)CCC(=O)C(=[N+]=[N-])S(=O)(=O)c1ccccc1
inactive: [1] -15.6% | [2] -0.2% | [3] -26.1% | [4] 2.85% | [5] -9.7% | [6] -9.2%

FC(F)(F)C1(C(F)(F)F)C2CCC3(CC(F)(F)C(F)(F)S3)C1C2 (stereo not given)
inactive: [1] -1.05% | [2] -27.9% | [3] -4.25% | [4] 22.9% | [5] 7.65% | [6] 30.6%

CCOC(=O)/C(=C\c1ccnc2ccccc12)P(=O)(OCC)OCC
inactive: [1] 11.7% | [2] 4% | [3] 15.4% | [4] 11.1% | [5] 10.3% | [6] 23.1%

C/C(=N\N=C\N(C)S(=O)(=O)c1ccc(C)cc1)c1ccccc1
inactive: [1] -10.7% | [2] -2.8% | [3] -6.3% | [4] -6.25% | [5] 1.55% | [6] -2.7%

O=Cc1cc2c(cc1Cl)OCO2
inactive: [1] -3.3% | [2] -8.05% | [3] -13.8% | [4] 14.8% | [5] -8.4% | [6] -2%

CCC(CCCN)Nc1cc(OC)cc2c(C)ccnc12 (stereo not given)
inactive: [1] -53.9% | [2] -3.1% | [3] 1.75% | [4] -4.5% | [5] 21.2% | [6] -21.2%

COc1ccc(-c2cc(=O)c3cc(C)c(C)c(C(=O)O)c3o2)cc1
inactive: [1] -10.5% | [2] -2.95% | [3] -5.4% | [4] 10.8% | [5] -8.7% | [6] 0.75%

CCOC(=O)N1CCN(CCO)CC1
inactive: [1] -19.9% | [2] 2.65% | [3] 2.35% | [4] -34% | [5] 3.05% | [6] -8.25%

CN(C)C(=S)SCC(=O)c1ccccc1
inactive: [1] -23.1% | [2] -27.6% | [3] -16.6% | [4] -20.2% | [5] -9.7% | [6] -10.6%

COC(=O)C1C(O)C(C)C(OC(C)=O)C(C)/C=C\C=C(C)C(=O)Nc2c(C)c(OC(C)=O)c3c(c2O)C(=O)C(C)=C2OCOC(=C23)C(C)=CC(C)(O)C(O)C(C)C1O (stereo not given)
inactive: [1] 3.25% | [2] -18.8% | [3] 15.7% | [4] 3.35% | [5] 26.8% | [6] 20.9%
